Among the data in PubChem BioAssay are GFP response, % of DMSO values, retold here.

One test in a line: TOR pathway CIT2 reporter hit retest – S. cerevisiae, GFP fusion, cherry picks, mother/daughter gates, confirmation (AID 2274). To be noted: S. cerevisiae CIT2-GFP strain, flow cytometry, 3 h; measured here: daughter cell gate; at 10 µM; stronger effect = higher value.
As to `Cc1ccc2c(nc3s/c(=C\c4ccc(-c5ccccc5C(=O)O)o4)c(=O)n32)c1C`, the GFP response, % of DMSO stood at 158%. The compound `COC(=O)C1=C(C)NC(C)=C(C(=O)OC)C1c1ccc(OC(=O)c2oc3ccccc3c2C)c(OC)c1` yielded a GFP response, % of DMSO of 102%. Turning to `COc1ccc(N2CCN(C(=O)C3CCCN(S(=O)(=O)c4ccc(C)cc4)C3)CC2)cc1` (centres undefined), the GFP response, % of DMSO came to 97.4%. Turning to `O=C(Nc1nccs1)C(c1ccccc1)N1CCCCC1` (centres undefined), the GFP response, % of DMSO is 92%. The compound `C/C(=N\NC(=O)c1cccc(Br)c1)c1ccc(Br)cc1` yielded a GFP response, % of DMSO of 101%. Consider `O=C(OCCCOC(=O)c1ccc(Br)o1)c1ccc(Br)o1`, for which the GFP response, % of DMSO is 97.6%. The compound `CCOC(=O)Cc1csc(NC(=O)c2sc3nc4c(C)cc(C)cc4cc3c2N)n1` came in with a GFP response, % of DMSO of 110%.

`Cc1nn2c(N3CCOCC3)c3c(nc2c1-c1ccccc1)CCCC3` showed a GFP response, % of DMSO of 101%. Same read-out and setting: the value for `O=C(Nc1cc(Sc2ccccn2)cc([N+](=O)[O-])c1)c1ccc(Cl)cc1` was 101%; that for `O=S(=O)(c1cccc(C(F)(F)F)c1)c1ccc(O)cn1` was 106%. As to `COc1cc(/C=N/Nc2nc(C)cc(=O)[nH]2)ccc1O`, the GFP response, % of DMSO turned out to be 121%. `O=C(N/N=C/c1ccccc1Cl)c1ccc(F)cc1` came in with a GFP response, % of DMSO of 103%. `Cc1cccc(C(=O)Nc2ccc(O)cc2)c1` came in with a GFP response, % of DMSO of 101%. Same read-out and setting: the figure for `COc1ccc(NC2=C(Cl)C(=O)N(CCc3ccccc3)C2=O)cc1` is 102%; for `CN(C(=O)c1cccnc1)c1nc(-c2ccccc2)cs1` it is 99.3%. In the case of `Cc1ccc(NC(=O)c2nc(S(=O)(=O)Cc3ccccc3C)ncc2Cl)cc1C`, the GFP response, % of DMSO turned out to be 92.3%. The compound `Cc1cccn2c(=O)c(/C=C(\C#N)C(=O)NCc3ccco3)c(N3CCC(C(N)=O)CC3)nc12` yielded a GFP response, % of DMSO of 95.2%. As to `Cc1cc(C)c(C)c(S(=O)(=O)ON2C(=O)c3ccccc3C2=O)c1C`, the GFP response, % of DMSO turned out to be 113%. On the same count and under the same terms, the value for `CS(=O)(=O)c1nc(-c2cccs2)cc(C(F)(F)F)n1` was 99.2%; that for `COc1cc(NC(=O)c2cccs2)ccc1NC(=O)c1cc2ccccc2o1` was 101%; that for `Cc1cc(NCCN2CCOCC2)n2ncc(-c3ccccc3)c2n1` was 99.3%.

The test is the same for the next values; noted with them: S. cerevisiae CIT2-GFP strain, flow cytometry, 3 h; measured here: mother cell gate; at 10 µM; stronger effect = higher value.
`COC(=O)Cn1cc(/C=C/c2cc[n+](C)cc2)c2ccccc21` returned a GFP response, % of DMSO of 104%. Still for that read-out and setting: the figure for `C=CCNC(=S)N/N=C(\C)c1cccc(OC)c1` is 93.3%; for `COc1cccc(-c2nnc(NC(=O)c3ccc(S(=O)(=O)N4CCOCC4)cc3)o2)c1` it is 100%; for `CCc1ccc(CNC(=O)CCC(=O)N2Cc3cccc(OC)c3Oc3ncccc32)cc1` it is 94.4%. Still for that read-out and setting: the figure for `N#C/C(=C\c1c(N2CCCCCC2)nc2ccccn2c1=O)C(=O)NCc1ccco1` is 96.1%; for `C=CCn1c(=O)c(C(=O)NCCc2ccccc2)c(O)c2ccccc21` it is 101%; for `CCOC(=O)COc1c(Cl)cc(/C=C2\N=C(C)OC2=O)cc1OC` it is 99.8%. Compound `CCOc1ccccc1/C=C/C(=O)c1ccc(Cl)cc1` had a GFP response, % of DMSO of 102%. `Cc1c([N+](=O)[O-])cnc(Sc2ccccc2)c1[N+](=O)[O-]` registered a GFP response, % of DMSO of 99.7%.

`O=C(COC(=O)c1ccc(NS(=O)(=O)c2cccs2)cc1O)Nc1nc2ccccc2s1` registered a GFP response, % of DMSO of 104%.

Consider `COc1ccc(Sc2ncnc3onc(C)c23)cc1`, for which the GFP response, % of DMSO turned out to be 96%.

`Cc1ccc(S(=O)(=O)N2C3C=CC(C3)C2C(=O)O)cc1` (centres undefined) showed a GFP response, % of DMSO of 98.2%. The compound `Cc1ccc(C(C[N+](=O)[O-])Sc2ccc(N)cc2)cc1` (centres undefined) registered a GFP response, % of DMSO of 95%. On the same count and under the same terms, the figure for `CCOc1ccc(N2C(=O)CC(SCCN)C2=O)cc1` (centres undefined) is 98.5%; for `O=C(O)Cc1sc(Nc2ccccc2)nc1-c1cccs1` it is 103%; for `COc1ccccc1-c1noc(CCC(=O)Nc2cccc(C(F)(F)F)c2)n1` it is 94.4%.

In the case of `Cn1cc(/C=C/c2cc[n+](C)cc2)c2cc(Cl)ccc21`, the GFP response, % of DMSO was found to be 124%. With `COc1cccc(-c2noc(-c3cccnc3)n2)c1`, the GFP response, % of DMSO worked out at 102%.

As for `COc1ccc(-c2ccc(SCC(=O)N3c4ccccc4CC3C)nn2)cc1OC` (centres undefined), the GFP response, % of DMSO is 95.6%.

In turn, `Cc1ccc2c(nc3s/c(=C\c4ccc(-c5ccccc5C(=O)O)o4)c(=O)n32)c1C` had a GFP response, % of DMSO of 154%.

Regarding `COC(=O)C1=C(C)NC(C)=C(C(=O)OC)C1c1ccc(OC(=O)c2oc3ccccc3c2C)c(OC)c1`, the GFP response, % of DMSO came to 104%. Consider `COc1ccc(N2CCN(C(=O)C3CCCN(S(=O)(=O)c4ccc(C)cc4)C3)CC2)cc1` (centres undefined), for which the GFP response, % of DMSO is 105%.

In the case of `O=C(Nc1nccs1)C(c1ccccc1)N1CCCCC1` (centres undefined), the GFP response, % of DMSO was determined as 94.4%. Same read-out and setting: the figure for `C/C(=N\NC(=O)c1cccc(Br)c1)c1ccc(Br)cc1` is 98.2%; for `O=C(OCCCOC(=O)c1ccc(Br)o1)c1ccc(Br)o1` it is 97.1%.

Take `CCOC(=O)Cc1csc(NC(=O)c2sc3nc4c(C)cc(C)cc4cc3c2N)n1`: the GFP response, % of DMSO worked out at 118%.

Compound `Cc1nn2c(N3CCOCC3)c3c(nc2c1-c1ccccc1)CCCC3` gave a GFP response, % of DMSO of 102%. The same measure, in the same setting: the figure for `O=C(Nc1cc(Sc2ccccn2)cc([N+](=O)[O-])c1)c1ccc(Cl)cc1` is 99.7%.
